Our source for the Potency values is PubChem BioAssay (NCATS).

Assay [1] is described as follows: qHTS of pediatric cancer cell lines to identify multiple opportunities for drug repurposing: Primary screen for SJ-GBM2 cells (AID 1347091). Also: potency is read from the fitted curve at half-maximal effect. The procedure, abridged:
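Cell viability, CellTiter-Glo luminescence; 500-1,000 cells/well, 8- or 11-point titration, 48 h compound exposure at 37 degrees C, 5% CO2. Controls: DMSO neutral, bortezomib 2.3 µM final as positive.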

Assay [2] can be described thus: qHTS of pediatric cancer cell lines to identify multiple opportunities for drug repurposing: Primary screen for SK-N-MC cells (AID 1347093). Also: potency is read from the fitted curve at half-maximal effect. The procedure, abridged: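 Metabolically active cells were quantified by ATP-dependent luminescence (CellTiter-Glo, 15 min at room temperature) following 48 h treatment. Cells had been plated at 500-1,000 per well and settled for 5 h beforehand.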
A general note: qHTS replaces the single test concentration by a dilution series.

Assay [3] can be described thus: qHTS of pediatric cancer cell lines to identify multiple opportunities for drug repurposing: Primary screen for BT-37 cells (AID 1347094). Also: potency is read from the fitted curve at half-maximal effect. The procedure, abridged: (§1)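 Readout: CellTiter-Glo luminescence, 48 h treatment. Controls DMSO (neutral) and bortezomib 2.3 µM final (positive). Potency and efficacy taken from primary-screen concentration-response curves.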
The nature of assay [4]: qHTS of pediatric cancer cell lines to identify multiple opportunities for drug repurposing: Primary screen for NB-EBc1 cells (AID 1347095). Also: potency is read from the fitted curve at half-maximal effect. In short, it runs like this:
as §1

The nature of assay [5]: qHTS of pediatric cancer cell lines to identify multiple opportunities for drug repurposing: Primary screen for U-2 OS cells (AID 1347096). Also: nearly all actives have a fitted effect of over 50% in size. The procedure, abridged:
(§2)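 Cells (500-1,000/well) rested 5 h, then received compounds for 48 h; metabolically active cells were measured by CellTiter-Glo luminescence. Final concentrations spanned up to 46 µM (MIPE, 11-point) or 0.59 nM-46 µM (NPC, 8-point) in primary screens, 11-point in follow-ups.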

A short description of assay [6]: qHTS of pediatric cancer cell lines to identify multiple opportunities for drug repurposing: Primary screen for SK-N-SH cells (AID 1347098). Also: nearly all actives have a fitted effect of over 65% in size. In short, it runs like this: as §2
Assay [7] can be described thus: qHTS of pediatric cancer cell lines to identify multiple opportunities for drug repurposing: Primary screen for NB1643 cells (AID 1347099). Also: nearly all actives have a fitted effect of over 50% in size. In short, it runs like this:
as §1

Assay [8] can be described thus: qHTS of pediatric cancer cell lines to identify multiple opportunities for drug repurposing: Primary screen for LAN-5 cells (AID 1347100). Also: potency is read from the fitted curve at half-maximal effect. In short, it runs like this:
as §2

The nature of assay [9]: qHTS of pediatric cancer cell lines to identify multiple opportunities for drug repurposing: Primary screen for Saos-2 cells (AID 1347097). Also: nearly all actives have a fitted effect of over 40% in size. In short, it runs like this:
as §1

Each structure is given as a SMILES string. Inconclusive results are not listed. Values without a mark were called inactive. Calls of active or inactive are those of the source. Calls follow the shape of the dose curve; as a rule, active = well fitted curve in the direction sought with a large enough effect; inconclusive = small, poorly fitted or top-dose-only effect, or another doubt; inactive = no such curve, though single readings can be large; an effect the other way counts as inactive or inconclusive.

Turning to `Cc1c(N)c(=O)n(-c2ccccc2)n1C`, the Potency result in assay [1], in [2], in [3], in [4], in [5] and in assay [6] was “inactive” throughout. Also, the Potency result in assay [7] and in assay [8] was “inactive” each time.
As to `CCCCCCCCCCCCCCCCCC(=O)O`, the Potency result in assay [1], in [2], in assay [3], in assay [4], in assay [5] and in [6] was “inactive” each time. Further, the Potency entry in [7] and in assay [8] was “inactive” in each case.
`O=C1CN(/N=C/c2ccc([N+](=O)[O-])o2)C(=O)N1`: the Potency entry in assay [1], in assay [2], in assay [3], in assay [4], in assay [5] and in assay [9] was “inactive” in each case. The Potency result in assay [6], in [7] and in assay [8] was “inactive” throughout.
`COC(=O)Nc1nc2ccc(C(=O)C3CC3)cc2[nH]1`: the Potency in [1] was 841 nM (active); in assay [2], 1060 nM (active); in assay [3], 2190 nM (active); in [4] it was 596 nM (active); in [8] it was 841 nM (active).
As for `CCCSc1ccc2nc(NC(=O)OC)[nH]c2c1`, the Potency in assay [1] was 422 nM (active); in assay [2] it was 841 nM (active); in assay [3], 2460 nM (active); in [4] it was 266 nM (active); in assay [8], 1190 nM (active).
In the case of `CC(C)(C)c1nnc(NS(=O)(=O)c2ccc(N)cc2)s1`, the Potency result in [1], in assay [2], in assay [3], in [4], in assay [5] and in [6] was “inactive” each time. The Potency entry in assay [7] and in assay [8] was “inactive” each time.
For the molecule `O=C(CCN1CCN(CCO)CC1)N1c2ccccc2Sc2ccc(C(F)(F)F)cc21`, the Potency result in assay [1], in assay [2], in assay [3], in assay [4], in [5] and in assay [6] was “inactive” in each case. For the same molecule, the Potency entry in [7] and in assay [8] was “inactive” throughout.
With `CN(C)[C@@H]1C(=O)C(C(=O)NCN2CCCC2)=C(O)[C@@]2(O)C(=O)C3=C(O)c4c(O)cccc4[C@@](C)(O)C3C[C@@H]12` (stereo partly specified), the Potency entry in assay [1], in assay [2], in assay [3], in assay [4], in [5] and in assay [6] was “inactive” throughout. The Potency entry in assay [7] and in [8] was “inactive” in each case.
`C/C(=N\O)c1ccc(OCC(=O)N2CCCCC2)cc1`: the Potency entry in assay [1], in assay [2], in assay [3], in assay [4], in [5] and in [6] was “inactive” in each case. The Potency entry in assay [7] and in [8] was “inactive” in each case.
`COc1ccnc2c1CCCCC2S(=O)c1nc2ccccc2[nH]1` (stereo unspecified): the Potency entry in assay [1], in assay [2], in assay [3], in [4], in assay [5] and in assay [9] was “inactive” each time. The Potency entry in assay [6], in [7] and in assay [8] was “inactive” each time.
Consider `CN(C)CCn1nnnc1SCC1=C(C(=O)O)N2C(=O)[C@@H](NC(=O)Cc3csc(N)n3)[C@H]2SC1`, for which the Potency entry in assay [1], in assay [2], in assay [3], in assay [4], in assay [5] and in [9] was “inactive” each time. Moreover, the Potency entry in assay [6], in assay [7] and in assay [8] was “inactive” in each case.
For `CCCCCCCCCCCCCCCC(=O)OC(C)C`, the Potency entry in [1], in assay [2], in [3], in [4], in assay [5] and in assay [9] was “inactive” throughout. Besides, the Potency entry in assay [6], in [7] and in [8] was “inactive” in each case.
With `CC(=O)SCC(CC(=O)c1ccc(C)cc1)C(=O)O` (stereo unspecified), the Potency result in [1], in [2], in [3], in [4], in assay [5] and in assay [6] was “inactive” each time. In addition, the Potency result in assay [7] and in [8] was “inactive” each time.
For `O=C(O)c1cc(O)c(O)c(O)c1`, the Potency entry in [1], in assay [2], in [3], in assay [4], in assay [5] and in [6] was “inactive” in each case. For the same molecule, the Potency result in assay [7] and in [8] was “inactive” in each case.
As for `CC(N)C(=O)OC(C)(C)Cc1ccc(Cl)cc1` (stereo unspecified), the Potency result in [1], in [2], in assay [3], in [4], in [5] and in [6] was “inactive” in each case. Further, the Potency result in assay [7] and in [8] was “inactive” each time.
For the molecule `CCCCCCCCCCCCOCCO`, the Potency entry in assay [1], in [2], in [3], in assay [4], in [5] and in [6] was “inactive” throughout. For the same molecule, the Potency entry in assay [7] and in [8] was “inactive” each time.
For `CCCOC(=O)c1ccc(O)cc1`, the Potency result in assay [1], in [2], in [3], in assay [4], in [5] and in [6] was “inactive” throughout. Besides, the Potency result in assay [7] and in [8] was “inactive” throughout.
On to `O=C(Nc1ccc(C(=O)O)c(O)c1)c1ccccc1`, for which the Potency entry in assay [1], in [2], in assay [3], in assay [4], in [5] and in assay [9] was “inactive” each time. Also, the Potency result in assay [6], in assay [7] and in assay [8] was “inactive” throughout.
`CCC1C(=O)OCC1Cc1cncn1C` (stereo unspecified): the Potency result in assay [1], in assay [2], in assay [3], in assay [4], in assay [5] and in assay [6] was “inactive” in each case. Also, the Potency entry in [7] and in [8] was “inactive” in each case.
